A short description of test [1]: small molecules captured by biotinylated probe aFSTL3 – biochemical, small-molecule microarray, fluorescence 635/667, stem cell growth factor project, primary screen (AID 1064).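 Further: measures binding of the biotinylated anti-FSTL3 antibody to printed compounds.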 Conditions: higher = more signal.
Test [2] can be described thus: binders from COS7 lysate, DM2A8 probe, primary screen, torsin A project, cell lysate, small-molecule microarray, fluorescence 635/667 (AID 1065). As to conditions: higher = more signal, COS7 lysate expressing mutant human TOR1A.
Test [3] is described as follows: small molecules captured by biotinylated probe aFGF2 – biochemical, small-molecule microarray, fluorescence 635/667, stem cell growth factor project, primary screen (AID 1067).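 Further: measures binding of biotinylated aFGF2 protein to printed compounds on slides; z-score merges feature fluorescence and signal-to-noise across triplicate slides.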 Conditions: higher = more signal.
The nature of test [4]: small molecules captured by biotinylated probe aFGF10 – biochemical, small-molecule microarray, fluorescence 635/667, stem cell growth factor project, primary screen (AID 1071).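 Further: score merges 667 nm spot intensity and signal to noise from triplicate slides.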 Conditions: higher = more signal.
The target of test [5] is Neurogenic locus notch homolog protein 2 (Homo sapiens) (UniProt Q04721). The experiment in a line: small molecules binding Notch2 protein – biochemical, small-molecule microarray, 635 nm fluorescence, stem cell growth factors, primary screen (AID 1073). Conditions: higher = more signal.
The target in test [6] is Pro-neuregulin-1, membrane-bound isoform (Homo sapiens) (UniProt Q02297). The experiment in a line: small molecules binding neuregulin-1 protein – biochemical, small-molecule microarray, fluorescence 635/667, psychiatric disease protein project, primary screen (AID 1075).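 Further: score combines 667 nm spot fluorescence with signal to noise.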 As to conditions: NRG1 binding, 635 nm fluorescence, higher = more signal.
Test [7] relates to Neuregulin-1 EGF-like domain. Nature of the test: small molecules binding NRG1 EGF domain – biochemical, small-molecule microarray, 635 nm fluorescence, primary screen (AID 1081).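 Further: binding of the protein to compounds printed on small-molecule microarray slides.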 Conditions: higher = more signal.
Test [8] in a line: FRG1 expression reporter modulators in myotubes – cell-based, C2C12 myotubes, firefly/Renilla luciferase, luminescence, FRG1 inhibition for FSHD, primary screen (AID 1084). Conditions: FRG1 promoter luciferase, higher = more signal, called active from +8 up or from −8 down.
The nature of test [9]: small molecules captured by biotinylated probe aFST – biochemical, small-molecule microarray, fluorescence 635/667, stem cell growth factor project, primary screen (AID 1086).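 Further: score merges 667 nm fluorescence with signal-to-noise of each printed compound spot.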 Conditions: higher = more signal.
Test [10] in a line: binders of probe aHhip on microarray, primary screen, stem cell growth factor project, biochemical, small-molecule microarray, fluorescence 635/667 (AID 1087).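 Further: score merges spot fluorescence at 667nm with spot signal to noise ratio.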 Conditions: higher = more signal.
Test [11] deals with PRMT1 (protein arginine N-methyltransferase 1). The experiment in a line: small molecules binding arginine methyltransferase PRMT1 – biochemical, small-molecule microarray, 635 nm fluorescence, primary screen (AID 1088).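 Further: binding of Prmt1 protein to compounds spotted on small-molecule microarray slides.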 Conditions: higher = more signal.
Test [12] in a line: growth effects on S. cerevisiae YJM789 – YJM789 clinical isolate, OD600, 24 h, basal, primary screen (AID 1089).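 Further: growth of clinical yeast isolate S. cerevisiae YJM 789 seeded 1000 cells per well; test concentration not given here.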 Conditions: higher = more signal, called active from +8 up or from −8 down.
Test [13] can be described thus: S. pombe growth modifiers, basal conditions – strain 972, OD600, 24 h, no modulator, primary screen (AID 1090).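 Further: basal condition with compound alone and no growth modifier present; test concentration not given here.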 Conditions: S. pombe 972 growth, higher = more signal, called active from +8 up or from −8 down.
The nature of test [14]: budding yeast growth modifiers under rapamycin – strain BY4716, OD600, 96 h, primary screen (AID 1091). Further: test concentration not given here. As to conditions: S. cerevisiae BY4716 + rapamycin, higher = more signal, called active from +8 up or from −8 down.
Test [15] has as its target Torsin-1A-interacting protein 2 (Homo sapiens) (UniProt Q8NFQ8). The experiment in a line: small molecules binding lysate-expressed LULL1 – cell lysate, human LULL1 lysate, 635/667 nm fluorescence, primary screen (AID 1092).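 Further: probe is lysate of COS7 cells overexpressing human LULL1; score merges per-feature 667 nm fluorescence with signal-to-noise.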 As to conditions: small-molecule microarray, hLULL1 lysate binding, 635 nm fluorescence; higher = more signal.
Test [16] can be described thus: optical density change of DRC41 E. coli – strain DRC41, OD650, 24 h, E. coli filamentation project, primary screen (AID 1093).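 Further: MC1000 strain lacking acrAB efflux and sulA so SOS filamentation is blocked; test concentration not given here.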 As to conditions: E. coli DRC41 growth, higher = more signal, called active from +8 up or from −8 down.
The nature of test [17]: probe aLefty2 binding to arrayed compounds – biochemical, biotinylated probe, 635/667 nm fluorescence, primary screen (AID 1094).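 Further: score merges spot fluorescence near 667 nm with spot signal-to-noise ratio.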 Conditions: small-molecule microarray, higher = more signal.
In test [18] the test system is Noggin (protein binding on small-molecule microarray). Nature of the test: small molecules binding Noggin protein – biochemical, 635/667 nm fluorescence, primary screen (AID 1095).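 Further: score merges 667 nm feature fluorescence with signal to noise over triplicate slides.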 Conditions: 635 nm fluorescence, higher = more signal.
In test [19] the target is Neurogenic locus notch homolog protein 3 (Homo sapiens) (UniProt Q9UM47). The experiment in a line: small molecules binding NOTCH3 protein – biochemical, 635/667 nm fluorescence, primary screen (AID 1096). As to conditions: small-molecule microarray, 635 nm fluorescence, higher = more signal.
Test [20] can be described thus: probe aEGFR binding to arrayed compounds – biochemical, biotinylated probe, 635/667 nm fluorescence, primary screen (AID 1097).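 Further: probe is a biotinylated anti-EGFR antibody binding compounds printed on slides; score combines fluorescence near 667 nm and signal to noise of each spot.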 As to conditions: small-molecule microarray, higher = more signal.

The structures appear in SMILES notation. Active and inactive are the calls of the source.

Chain of Neurogenic locus notch homolog protein 2 (Homo sapiens) (Q04721 whole entry, looked up, canonical isoform): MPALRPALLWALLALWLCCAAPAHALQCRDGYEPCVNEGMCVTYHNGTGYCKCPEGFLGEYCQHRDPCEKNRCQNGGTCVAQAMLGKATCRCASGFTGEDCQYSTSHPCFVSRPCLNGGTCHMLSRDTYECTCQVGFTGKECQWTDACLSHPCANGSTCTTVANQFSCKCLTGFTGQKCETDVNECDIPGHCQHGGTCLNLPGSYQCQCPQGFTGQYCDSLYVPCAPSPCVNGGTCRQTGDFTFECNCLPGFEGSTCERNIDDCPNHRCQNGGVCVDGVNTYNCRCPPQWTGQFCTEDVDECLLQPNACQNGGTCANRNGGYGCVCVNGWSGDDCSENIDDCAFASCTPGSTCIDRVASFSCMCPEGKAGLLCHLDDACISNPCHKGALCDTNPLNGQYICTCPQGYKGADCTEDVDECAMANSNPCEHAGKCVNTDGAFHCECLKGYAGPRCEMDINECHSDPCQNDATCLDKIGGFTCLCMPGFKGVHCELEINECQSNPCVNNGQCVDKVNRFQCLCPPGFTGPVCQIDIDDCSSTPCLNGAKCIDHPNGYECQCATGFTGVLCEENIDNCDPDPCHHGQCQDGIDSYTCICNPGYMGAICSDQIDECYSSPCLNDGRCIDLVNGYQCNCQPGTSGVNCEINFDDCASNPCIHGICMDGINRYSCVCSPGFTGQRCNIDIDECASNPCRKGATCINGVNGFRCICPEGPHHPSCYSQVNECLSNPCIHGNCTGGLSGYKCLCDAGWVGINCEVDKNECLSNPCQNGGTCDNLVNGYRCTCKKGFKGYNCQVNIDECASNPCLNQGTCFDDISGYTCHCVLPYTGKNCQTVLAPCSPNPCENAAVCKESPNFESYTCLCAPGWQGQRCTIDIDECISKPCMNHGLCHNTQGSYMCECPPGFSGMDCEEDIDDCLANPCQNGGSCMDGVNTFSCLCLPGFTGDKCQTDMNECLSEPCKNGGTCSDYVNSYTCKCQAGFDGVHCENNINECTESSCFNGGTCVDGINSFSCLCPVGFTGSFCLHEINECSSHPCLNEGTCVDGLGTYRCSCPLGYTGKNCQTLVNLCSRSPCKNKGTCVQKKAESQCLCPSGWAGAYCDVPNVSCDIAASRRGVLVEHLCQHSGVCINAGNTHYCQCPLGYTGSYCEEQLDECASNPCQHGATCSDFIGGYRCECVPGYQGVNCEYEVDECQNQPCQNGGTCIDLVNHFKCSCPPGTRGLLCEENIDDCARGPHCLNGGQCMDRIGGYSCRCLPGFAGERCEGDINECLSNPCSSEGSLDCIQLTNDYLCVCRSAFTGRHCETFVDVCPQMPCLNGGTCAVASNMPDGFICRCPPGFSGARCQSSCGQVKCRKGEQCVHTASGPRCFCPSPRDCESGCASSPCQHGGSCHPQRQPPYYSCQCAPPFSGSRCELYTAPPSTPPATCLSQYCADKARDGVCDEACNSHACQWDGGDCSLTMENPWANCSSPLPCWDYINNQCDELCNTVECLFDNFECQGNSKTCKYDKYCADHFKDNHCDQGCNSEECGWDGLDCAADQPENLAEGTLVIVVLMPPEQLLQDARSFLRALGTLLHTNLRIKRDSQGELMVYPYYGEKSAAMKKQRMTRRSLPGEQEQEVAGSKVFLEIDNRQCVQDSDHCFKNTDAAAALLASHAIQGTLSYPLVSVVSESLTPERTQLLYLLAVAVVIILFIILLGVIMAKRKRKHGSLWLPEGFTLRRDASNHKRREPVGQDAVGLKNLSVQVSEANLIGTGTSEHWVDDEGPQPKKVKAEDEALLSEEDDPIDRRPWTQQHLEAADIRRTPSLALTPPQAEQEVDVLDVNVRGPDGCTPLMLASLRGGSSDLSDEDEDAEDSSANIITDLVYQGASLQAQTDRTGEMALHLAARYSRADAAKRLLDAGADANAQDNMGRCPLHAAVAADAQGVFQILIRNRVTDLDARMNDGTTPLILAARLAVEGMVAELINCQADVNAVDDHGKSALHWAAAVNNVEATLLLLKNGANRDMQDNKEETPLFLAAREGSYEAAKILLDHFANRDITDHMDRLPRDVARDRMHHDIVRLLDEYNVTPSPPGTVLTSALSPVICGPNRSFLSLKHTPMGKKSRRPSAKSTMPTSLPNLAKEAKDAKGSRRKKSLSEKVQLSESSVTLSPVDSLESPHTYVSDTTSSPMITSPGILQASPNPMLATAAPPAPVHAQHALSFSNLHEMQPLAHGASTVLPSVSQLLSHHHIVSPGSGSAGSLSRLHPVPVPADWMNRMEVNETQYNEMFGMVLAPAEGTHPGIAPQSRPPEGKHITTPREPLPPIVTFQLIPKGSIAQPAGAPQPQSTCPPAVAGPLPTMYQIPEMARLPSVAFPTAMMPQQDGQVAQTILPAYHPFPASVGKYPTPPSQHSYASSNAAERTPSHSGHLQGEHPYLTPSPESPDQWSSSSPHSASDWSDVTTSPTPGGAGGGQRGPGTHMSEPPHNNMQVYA
Chain of Torsin-1A-interacting protein 2 (Homo sapiens) (Q8NFQ8 whole entry, looked up): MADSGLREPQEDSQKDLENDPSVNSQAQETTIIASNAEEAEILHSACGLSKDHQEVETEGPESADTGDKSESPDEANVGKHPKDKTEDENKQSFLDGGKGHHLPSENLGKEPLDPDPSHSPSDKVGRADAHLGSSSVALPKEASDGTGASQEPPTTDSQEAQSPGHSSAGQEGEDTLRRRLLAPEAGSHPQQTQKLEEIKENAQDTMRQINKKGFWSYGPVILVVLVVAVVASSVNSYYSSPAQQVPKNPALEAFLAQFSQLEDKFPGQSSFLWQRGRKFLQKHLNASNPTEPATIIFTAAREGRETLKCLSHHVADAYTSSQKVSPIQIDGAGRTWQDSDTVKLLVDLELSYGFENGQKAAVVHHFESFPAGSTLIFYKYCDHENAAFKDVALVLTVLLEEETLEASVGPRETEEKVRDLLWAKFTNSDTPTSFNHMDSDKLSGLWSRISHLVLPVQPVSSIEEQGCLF
Chain of Pro-neuregulin-1, membrane-bound isoform (Homo sapiens) (Q02297 whole entry, looked up, the tested form may be a part, canonical isoform): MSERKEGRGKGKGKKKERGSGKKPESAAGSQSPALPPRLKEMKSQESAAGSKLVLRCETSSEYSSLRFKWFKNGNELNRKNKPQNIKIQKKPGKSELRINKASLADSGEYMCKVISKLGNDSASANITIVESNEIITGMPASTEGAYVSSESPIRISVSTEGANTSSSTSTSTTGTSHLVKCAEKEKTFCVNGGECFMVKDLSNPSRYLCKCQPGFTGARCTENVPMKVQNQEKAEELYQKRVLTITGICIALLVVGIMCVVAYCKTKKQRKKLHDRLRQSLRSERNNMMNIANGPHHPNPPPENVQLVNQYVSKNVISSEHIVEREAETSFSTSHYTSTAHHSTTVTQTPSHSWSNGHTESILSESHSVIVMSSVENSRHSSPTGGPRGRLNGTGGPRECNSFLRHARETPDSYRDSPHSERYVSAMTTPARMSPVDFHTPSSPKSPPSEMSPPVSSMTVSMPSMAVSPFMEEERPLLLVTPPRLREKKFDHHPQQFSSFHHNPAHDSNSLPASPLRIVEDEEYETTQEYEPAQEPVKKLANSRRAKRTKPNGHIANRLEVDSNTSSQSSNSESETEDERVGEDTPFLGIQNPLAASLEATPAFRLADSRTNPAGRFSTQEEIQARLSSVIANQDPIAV

Consider `COCC(=C=CC[C@H](O)c1ccccc1OCCO)C[C@H](O)c1cc(Cl)cc(Cl)c1O`, for which the composite z-score is -0.417 in test [1]; 0.555 in [2]; -0.129 in test [3]; 0.999 in [4]; 0.421 in test [5]; 1.43 in test [6]. Besides, the composite z-score in test [7] is 1.14; in [9], 0.372; in test [10], -0.0994; in test [11] it was 1.45; in test [15] it was 2.7; in test [17], -0.0653. The composite z-score in test [18] was 0.653; in test [19], 1.03; in [20], -0.0703. Also, the z-score is -3.97 (inactive) in test [8]; -24.4 (active) in test [12]; -20.3 (active) in test [13]; -4.61 (inactive) in test [14]; -0.628 (inactive) in test [16].

Take `CCCC[C@@H]1C[C@H]1[C@@H](NC(=O)c1ccco1)c1ccc(Cl)cc1`: the composite z-score in test [1] was 0.159; in test [2], 0.308; in [3], 0.0296; in test [4], 0.0982; in [5] it was 1.22; in test [6], 1.01. Moreover, the composite z-score in test [7] stood at 1.05; in [9], 0.829; in [10] it was 0.0274; in test [11] it was 0.44; in [15], 2.89; in test [17] it was 0.164. For the same compound, the composite z-score in test [18] was -0.576; in test [19], 0.889; in test [20], 0.0271. Further, the z-score was -1.51 (inactive) in test [8]; 0.622 (inactive) in test [12]; 0.362 (inactive) in test [13]; 0.384 (inactive) in test [14]; -0.815 (inactive) in test [16].

Regarding `NC(=O)[C@@H]1[C@H]2C(=O)O[C@H](c3ccccc3)[C@H](c3ccccc3)N2[C@H](c2ccc(O)cc2)[C@@]12C(=O)Nc1ccc(C#CC3(O)CCCCCC3)cc12`, the composite z-score came out at 0.372 in [1]; 0.167 in [2]; 0.0075 in [3]; 0.244 in test [4]; 0.0065 in test [5]; 0.959 in test [6]. Moreover, the composite z-score is 1.42 in test [7]; -0.0686 in test [9]; -0.0645 in test [10]; 0.454 in [11]; 2.14 in test [15]; -0.072 in [17]. The composite z-score in test [18] was -0.6; in test [19] it was -0.395; in test [20] it was -0.178. Besides, the z-score in test [8] is 0.854 (inactive); in test [12], 0.505 (inactive); in test [13], -0.133 (inactive); in test [14], 0.639 (inactive); in test [16], -0.441 (inactive).

Take `CCCCc1cn(C[C@H](Cc2ccccc2)NC(=O)N[C@H](CO)CCc2oc(C(C)=O)c(C(=O)OC)c2C(=O)OC)nn1`: the composite z-score is -0.422 in test [1]; 0.651 in test [2]; -0.166 in [3]; 0.864 in [4]; 1.56 in [5]; 0.979 in test [6]. For the same compound, the composite z-score in test [7] is 1.32; in [9] it was 0.839; in test [10], -0.0994; in test [11] it was 1.54; in test [15], 1.7; in [17], 0.165. Moreover, the results for the composite z-score in [18], in test [19] and in [20] were 1.14, 1.1 and 0.114, respectively. Moreover, the z-score in test [8] is 0.833 (inactive); in test [12] it was -0.425 (inactive); in test [13], -0.0326 (inactive); in test [14], -0.173 (inactive); in test [16], 0.0003 (inactive).

With `CN(C)C(=O)[C@@]1(Cc2ccccc2)N=C(c2ccc(OCCCO)cc2)O[C@H]1c1ccccc1N=[N+]=[N-]`, the composite z-score in test [1] is 0.0567; in [2] it was -0.204; in test [3] it was 0.061; in test [4], 0.64; in test [5], 1.55; in [6], 1.56. Also, the composite z-score in test [7] was 1.12; in test [9], 1.69; in [10], -0.353; in test [11] it was 1.53; in test [15], 3.3; in test [17], 0.306. For the same compound, the figures for the composite z-score in [18], in [19] and in test [20] were 0.835, 1.11 and 0.0595, respectively. For the same compound, the z-score is -1.66 (inactive) in test [8]; -2.59 (inactive) in test [12]; -1.89 (inactive) in [13]; 4.73 (inactive) in [14]; 0.875 (inactive) in test [16].

The record behind these values is PubChem BioAssay.
